One assay deals with CNPPD1. Kind of assay: pooled miR-30 sensor sort-seq; sequence = guide strand. Conditions: shRNA.
In turn, TAGTCTGGGTTTCGGTGCCGGA showed a sensor-assay potency score (higher = more potent) of -1.29.

As to TATGCCACAGCTAACAGGCAAG, the sensor-assay potency score (higher = more potent) is -1.37.

Take TTCGTCGTTGAAGACCTCCTCC: the sensor-assay potency score (higher = more potent) was found to be 0.0687.

TATTTCTTCTGGAGTCGGCGAA yielded a sensor-assay potency score (higher = more potent) of -0.148.

For ATGAGCTACGTATTTCTTCTGG, the sensor-assay potency score (higher = more potent) is -0.315.

For the sequence TCTGTGTAGGTGTACCAGCCTC, the sensor-assay potency score (higher = more potent) was -1.36.

Take TAGAGCCTCCTTCGGATCCGGG: the sensor-assay potency score (higher = more potent) was -1.33.

In turn, TCTCTCTGGAGCTTCTGGCAAA showed a sensor-assay potency score (higher = more potent) of -0.958.

In turn, TTACTGGCCACCATCATGGAGA had a sensor-assay potency score (higher = more potent) of -0.834.

Regarding TTCGACAGCAATGTCTGCCACC, the sensor-assay potency score (higher = more potent) is -0.8.

Consider TTCAATGTACACCAGAGCCAGC, for which the sensor-assay potency score (higher = more potent) is -1.25.

As to TGAAAAGGGAACATTGCTGAGG, the sensor-assay potency score (higher = more potent) is -0.362.

A further assay addresses CNTD1. The description is as above. As to conditions: shRNA.
Turning to TTTTGGATGAAAGCACTTGCTG, the sensor-assay potency score (higher = more potent) is -1.34.

TTCATGCAGAAGATAGACCAGG: the sensor-assay potency score (higher = more potent) was -0.656.

TAAACTTGTTGACAAGCTGCTG: the sensor-assay potency score (higher = more potent) was -0.0466.

In the case of TTCTAGGATTTCTACAGCCTGG, the sensor-assay potency score (higher = more potent) is -0.787.

TAGACTGCTGTCTCCCCGGAGT yielded a sensor-assay potency score (higher = more potent) of -0.817.

On to TAAGAGAACTCAGCAATGCTTG, for which the sensor-assay potency score (higher = more potent) was -0.451.

For the sequence TCTCTTATTATCTCTTGGCTGG, the sensor-assay potency score (higher = more potent) is -0.35.

Sequence TTTAGTGTGTAGATAGCCTAGA displayed a sensor-assay potency score (higher = more potent) of 0.238.

Sequence TTTGGATGAAAGCACTTGCTGC showed a sensor-assay potency score (higher = more potent) of -0.907.

TTACCATAAACCTTTCTAGGAT gave a sensor-assay potency score (higher = more potent) of -0.637.

In turn, AAACTTGTTGACAAGCTGCTGT came in with a sensor-assay potency score (higher = more potent) of 0.446.

The record behind these values is the OligoGym collection.
Note: reference of the scale not given here.
